Source: PubChem BioAssay
Sampled rows, rich in hits. Any-hit rate of the full collection: about 4.2%.
DAX1 inh = DAX1 (NR0B1) inhibitors on StAR promoter, primary screen, cell-based, luminescence, SF-1 (NR5A1), full-length DAX-1. HEK293T StAR-luciferase reporter, SF-1/DAX-1 repression relief. inhibition, % at 6.8 µM. 370,000 tested, 1.1% active;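 active = inhibition above the mean over all tested compounds plus 3 SD, cut at about 3.6% in these data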;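 note: 0% = DAX-1 cells with DMSO and 100% = cells lacking DAX-1 with DMSO; higher inhibition means more luminescence from relief of DAX-1 repression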
hgDAF-12 ag = H. glycines DAF-12 receptor agonists, primary screen, cell-based, luminescence, HEK293, GAL4 fusion, UAS-luciferase; Nuclear hormone receptor DAF-12 (Heterodera glycines), GAL4 fusion; 370,000 tested, 1.8% active; HEK293 GAL4-hgDAF12 UAS-luciferase reporter, agonist luminescence; normalized to butyrate control; activation, % at 6.8 µM;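 active = activation above a cutoff set at the mean of all screened compounds plus 3 SD, cut at about 10% in these data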;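 note: 0% = DMSO wells and 100% = sodium butyrate wells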
SMARCA2 activ = SMARCA2 (BRM) function activators, primary screen, cell-based, luminescence, high throughput | MG213 cells, MMTV-luciferase reporter, dexamethasone, overnight | activation, % at 9.1 µM | 370,000 tested, 1% active | AID 652017, 2013; in the data active = activation above about 7.8%;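 note: 0% = vehicle wells and 100% = reference activator wells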
hcDAF-12 act = H. contortus DAF-12 nuclear receptor activators, primary screen, cell-based, luminescence, HEK293, lit1-tk-luc reporter; HEK293 hcDAF-12 lit1-tk-luc reporter; 0% DMSO, 100% Δ7-dafachronic acid; activation, % at 6.8 µM; 370,000 tested, 1.4% active; AID 652067, 2013;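 active = activation above the mean of all tested compounds plus 3 SD, cut at about 5.5% in these data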;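 note: 100% = response to 3 µM Δ7-dafachronic acid high control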
ssDAF12 agonist = S. stercoralis DAF-12 nuclear receptor activators, primary screen, cell-based, luminescence, HEK293, GRIP1 co-expression, lit1-tk-luc. Nuclear hormone receptor DAF-12 (Strongyloides stercoralis). HEK293 ssDAF-12/GRIP1 lit1-tk-luc reporter; % of 3 µM dafachronic acid response. activation, % at 6.8 µM. 370,000 tested, 1% active. AID 652126, 2013;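 active = activation above the mean over all tested compounds plus 3 SD, cut at about 0.9% in these data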;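 note: 0% = DMSO-only wells and 100% = 3 µM delta7-dafachronic acid wells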
SMARCA2 conf = SMARCA2 (BRM) function activators, confirmation, cell-based, luminescence, triplicate; shares compounds with SMARCA2 activ; activation, % at 9.1 µM; MG213 cells, MMTV-luciferase with dexamethasone, overnight; MG213 cells expressing E1A, Rb sequestered; DMSO wells 0%, reference activator 100%; AID 652260, 2013; 3,500 tested, 30% active;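 active = activation above its plate's cutoff, the mean activation of tested wells plus 3 SD, cut at about 7.9% in these data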
VP16 Luc act = GAL4-VP16 luciferase reporter activation, counter-screen for SMARCA2 (BRM) activator project, cell-based, pG5luc, luminescence, high throughput. activation, % at 9.1 µM. AID 686939, 2013. shares compounds with SMARCA2 activ. HEK293 GAL4-VP16 pG5luc reporter; scaled: DMSO wells 0%, SAHA wells 100%. 3,500 tested, 41% active;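 active = activation above the solvent-only control well mean plus 3 SD, averaged across control plates, cut at about 5.2% in these data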
The depositor's hits bear a star; / = not tested or not shown.

SMILES	DAX1 inh	hgDAF-12 ag	SMARCA2 activ	hcDAF-12 act	ssDAF12 agonist	SMARCA2 conf	VP16 Luc act
NNC(=O)c1nnsc1-c1csnn1	1.9	10.5*	9.1*	5.4	0.6	-1.4	0.0
CCOC(=O)c1nn(-c2ccc([N+](=O)[O-])cc2)cc1O	1.6	1.6	6.8	-0.3	-1.2	/	/
Cc1ccc(Cn2cc(CN3CC=CS3(=O)=O)nn2)cc1	-0.1	6.2	-0.3	-0.6	-0.7	/	/
COc1ccc(CN=C2NC(=O)CC(C(=O)Nc3ccc(F)cc3)S2)cc1 (stereo unspecified)	-0.8	-1.8	8.3*	-2.5	-1.6	-0.5	-1.1
COc1cc(NC(=O)CSc2cc(C)c3cc(C)cc(C)c3n2)c(C(=O)O)cc1OC	1.0	-0.1	8.4*	-0.3	-0.9	2.4	-1.0
CCn1c(C)csc1=NC(=O)c1ccccc1O	1.1	9.9	12.1*	6.3*	0.0	3.6	8.0*
Cc1ccc(O)c(NC(=O)CN(C)S(=O)(=O)c2ccc(Cl)cc2)c1	0.8	-0.6	10.9*	1.2	-0.9	0.9	1.2
Cn1nc(/C=C/c2ccccc2)ccc1=O	0.2	7.3	8.9*	-0.3	-1.5	3.1	4.8
COc1ccc2cc(CCNC(=O)c3cc4ccccc4o3)c(=O)[nH]c2c1	-3.1	-3.4	-3.5	-0.8	-1.3	/	/
C[C@@H]1ON(C)[C@H]2C[C@H]3c4cc(-c5cccc(Cl)c5)ccc4CCN3C[C@@H]12	-0.5	-0.6	-0.6	-1.4	-1.3	/	/
Nc1nc2c(C(=O)N3CCOCC3)nnn2c2ccccc12	0.7	4.8	11.3*	1.6	0.1	5.6	9.1*
O=C(OC12CCCN(C1)/C(=C/c1ccc(Cl)cc1)C2)C1CCCCC1 (stereo unspecified)	0.9	-0.6	-3.0	0.6	-1.2	/	/
COc1cccc(C(=O)Nc2ccccc2)c1	0.5	6.2	1.6	0.8	-1.2	/	/
CN(CCc1ccccc1)C(=O)c1cc2ccccn2n1	1.0	7.2	8.2*	1.5	-0.5	5.1	6.0*
Cc1ccc(-c2nc(-c3ccccc3)no2)c(Cl)c1	0.1	-4.9	-2.4	1.3	-1.2	/	/
COc1ccc(C(=O)NCCN(C)C)c2nc3ccccc3cc12	-3.7	-6.0	12.4*	5.8*	0.4	95.0*	7.3*
CCOC(=O)CCSc1nc(C)c2cc(OC)ccc2n1	2.1	6.7	10.4*	0.5	0.1	9.0*	11.1*
CCOC(=O)c1cn2nc(Oc3ccc(C)cc3)ccc2n1	-0.1	2.3	14.6*	0.9	0.3	2.3	2.4
COC(=O)c1ccc(NC(=O)c2ccccc2C(=O)Nc2ccc(C(=O)OC)cc2)cc1	-0.2	-1.1	0.9	-2.5	-2.0	/	/
COc1ccc(CNC(=O)CCNS(=O)(=O)c2ccc3[nH]c(=O)oc3c2)cc1	-0.1	5.1	-1.5	-2.7	-0.2	/	/
C=CCN1[C@H](Cc2ccccc2)COc2cc(F)ccc2S1(=O)=O	-1.5	3.0	-1.2	-3.6	-1.6	/	/
CCC(=O)Nc1cc(C(=O)OCC(=O)c2ccccc2Cl)ccc1C	1.1	3.7	-0.3	-0.6	-1.1	/	/
COc1ccc(C(=O)Nc2nc3ccccc3[nH]2)cc1	0.1	-5.8	-4.0	0.5	-0.9	/	/
Cc1cc(C)cc(-c2c(C(=O)c3ccccc3)[nH]c(N)c2C(=O)NCCc2c[nH]c3ccccc23)c1	/	1.1	/	-1.9	-1.4	/	/
Nc1nc(COc2ccc(Cl)cc2)cs1	1.2	5.7	10.2*	0.6	-0.7	4.5	4.2
SMILES	DAX1 inh	hgDAF-12 ag	SMARCA2 activ	hcDAF-12 act	ssDAF12 agonist	SMARCA2 conf	VP16 Luc act
COc1ccc(NC(=O)c2ccc([N+](=O)[O-])o2)cc1	-1.4	1.2	12.4*	-0.9	-0.7	29.2*	3.1
O=C(CN1C(=O)S/C(=C\C=C\c2ccccc2)C1=O)Nc1ccc(C(=O)O)cc1	0.7	-1.1	-2.0	-1.6	-0.8	/	/
C(=NN=C(NN=Cc1cccs1)NN=Cc1cccs1)c1cccs1	-2.7	-3.4	12.1*	0.5	-1.1	-1.9	5.1
N=c1oc2cc(O)ccc2cc1C(=O)Nc1ccc(F)cc1	1.3	10.1	10.6*	4.2	-0.7	3.9	6.7*
COc1cc(/C=C/c2ccc3c(Br)cc(Br)c(O)c3n2)ccc1O	-0.9	-4.2	8.7*	-0.2	-0.9	-15.8	7.9*
COc1ccc(NC(=O)c2cc(F)cc(F)c2)cc1Cl	0.5	7.8	9.0*	-0.8	-1.2	0.9	2.7
COC(=O)[C@]1(C)CN(C(=O)OC(C)(C)C)C2=C1C(=O)C[C@](C)(C(=O)OC(C)(C)C)C2	-1.2	-2.1	-2.3	-0.3	-0.4	/	/
O=C(Nc1ccc(F)cc1)C(c1cc2ccccc2o1)N1CCN(c2ccncc2)CC1 (stereo unspecified)	-0.8	-1.3	3.8	0.1	-0.5	/	/
O=C(O)c1cccc2c1-c1ccc([N+](=O)[O-])cc1C2=O	-0.2	2.3	-4.7	0.3	-0.4	/	/
CC(=O)Nc1sc(NC(=O)c2ccc([N+](=O)[O-])cc2)nc1-c1cccs1	0.5	-0.7	9.4*	-1.0	-0.9	-4.6	-0.2
Fc1cc(F)c2nc(N3CCCC3)sc2c1	1.6	2.8	8.4*	0.3	-0.9	4.1	4.6
O=C(NC1CCN(Cc2ccccc2)CC1)c1cccc(OC(F)F)c1	0.8	-1.0	10.2*	-0.4	-1.4	6.0	0.1
O=C1N=c2ccccc2=C1c1sc(=S)n(NC(=O)c2cccc(O)c2)c1O	0.5	-1.7	2.1	2.8	0.3	/	/
